According to the supplement of paper PMC8728848:
The sample as a whole holds a higher share of the strongest signals than the screen did.

How the values were obtained:
Assay in all cases: glycan array binding signal (z-score within array); higher = stronger binding
Settings in all cases: glycan notation: IUPAC condensed, linker removed
[1] = biological target: Gal6P(b1-4)GlcNAc
Outline: (§1)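 The binding signal is a Z-score computed within each array and averaged over linkers. Arrays of the same protein sequence at different concentrations or buffers were also averaged together. Data originate from 3228 arrays in the Consortium for Functional Glycomics database, kept only where the protein sequence was available.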

[2] = biological target: GalNAc4S6S(b1-4)GlcNAc
Outline: as §1

[3] = biological target: GlcNAc(b1-2)[GlcNAc(b1-4)]Man(a1-3)[GlcNAc(b1-4)][GlcNAc(b1-2)[GlcNAc(b1-6)]Man(a1-6)]Man(b1-4)GlcNAc(b1-4)[Fuc(a1-6)]GlcNAc
Outline: as §1

[4] = biological target: GlcNAc(b1-3)Gal(b1-4)GlcNAc(b1-3)Gal(b1-4)GlcNAc(b1-3)Gal(b1-4)GlcNAc(b1-3)Gal(b1-4)GlcNAc(b1-2)[GlcNAc(b1-3)Gal(b1-4)GlcNAc(b1-3)Gal(b1-4)GlcNAc(b1-3)Gal(b1-4)GlcNAc(b1-3)Gal(b1-4)GlcNAc(b1-6)]Man(a1-6)[GlcNAc(b1-3)Gal(b1-4)GlcNAc(b1-3)Gal(b1-4)GlcNAc(b1-3)Gal(b1-4)GlcNAc(b1-3)Gal(b1-4)GlcNAc(b1-2)Man(a1-3)]Man(b1-4)GlcNAc(b1-4)[Fuc(a1-6)]GlcNAc
Outline: as §1

[5] = biological target: GlcNAc(b1-3)Gal(b1-4)GlcNAc(b1-6)[GlcNAc(b1-3)]Gal(b1-4)GlcNAc
Outline: as §1

[6] = biological target: GlcNAc(b1-4)Gal(b1-4)GlcNAc
Outline: as §1

[7] = biological target: GlcNAc(b1-4)GlcNAc(b1-4)GlcNAc(b1-4)GlcNAc(b1-4)GlcNAc
Outline: as §1

[8] = biological target: GlcNAc(b1-4)GlcNAc(b1-4)GlcNAc(b1-4)GlcNAc(b1-4)GlcNAc(b1-4)GlcNAc
Outline: as §1

[9] = biological target: GlcNAc(b1-6)GalNAc
Outline: as §1

[10] = biological target: Man(a1-2)Man(a1-2)Man(a1-3)Man
Outline: as §1

[11] = biological target: Man(a1-3)[Man(a1-6)]Man
Outline: as §1

[12] = biological target: Neu5Ac(a2-3)Gal(b1-3)GalNAc(b1-3)Gal(a1-4)Gal(b1-4)Glc
Outline: as §1

[13] = biological target: Neu5Ac(a2-3)Gal(b1-3)[Fuc(a1-4)]GlcNAc(b1-3)Gal(b1-3)[Fuc(a1-4)]GlcNAc
Outline: as §1

[14] = biological target: Neu5Ac(a2-6)Gal(b1-4)Glc
Outline: as §1

[15] = biological target: Neu5Ac(a2-6)Gal(b1-4)GlcNAc
Outline: as §1

[16] = biological target: Neu5Ac(a2-6)Gal(b1-4)GlcNAc(b1-2)Man(a1-3)Man(b1-4)GlcNAc(b1-4)GlcNAc
Outline: as §1

[17] = biological target: Neu5Ac(a2-6)Gal(b1-4)GlcNAc(b1-2)Man(a1-3)[GlcNAc(b1-2)Man(a1-6)]Man(b1-4)GlcNAc(b1-4)GlcNAc
Outline: as §1

[18] = biological target: Neu5Ac(a2-6)Gal(b1-4)GlcNAc(b1-3)Gal(b1-4)GlcNAc(b1-3)[Neu5Ac(a2-6)Gal(b1-4)GlcNAc(b1-3)Gal(b1-4)GlcNAc(b1-6)]GalNAc
Outline: as §1

[19] = biological target: Neu5Ac(b2-6)GalNAc
Outline: as §1

[20] = biological target: Neu5Gc(a2-6)Gal(b1-4)GlcNAc
Outline: as §1

B1: PX9937I-bfa-538-26-538 (Bacteroides fragilis) (protein)
chain: DKLDLSPIDYYGSGSYWKTEAQATAYIDGIHKHLRDAAWQHTITFGELRGGRFITGASSDGMGVSNGDIILQNFDETHTGVSKFGDLFGRITNLNLFIARVTDATYLSDEMKNFYLGEVYGLRAFYYFDLYRIYGGVPLRLTADVVEGVIDPNKLYMARSTPKEVMTQIKSDLNKSMEYFGNMNDFDPYKRGKKVYWSKAATECLMGEVYLWTSKVTTGDDVANPADLTIAKTHLESVLNNYNLKMLDDFSQVFNAKNKANDEIIFAIRFLEGEATNSNGTFTYNVGTGSTKNRYQANGEVFGDALDIQNTGNQTYEYNKAVYQNFDDADTRKEATFIASYNKDGKTGELSLYGTHVRKNIGYVNAQGARVYCGDYIFYRLPWVYLTLAEIANMEGDNAAVAKYINLVRKRAYGNAWDETLYAYPETADFTTNELAILHEKDKEFIQEGQRWWDLRRMTLTKGGTPLVFCKEGSLLGDAPILNKSTEAHKLLWPIEKTMLNKDPALEQTPGYK
- glycan array binding signal (z-score) [1]: -0.37
- glycan array binding signal (z-score) [2]: -0.708
- glycan array binding signal (z-score) [3]: -0.615
- glycan array binding signal (z-score) [4]: 0.041
- glycan array binding signal (z-score) [5]: -0.068
- glycan array binding signal (z-score) [6]: 1.65
- glycan array binding signal (z-score) [7]: 1.25
- glycan array binding signal (z-score) [8]: -0.198
- glycan array binding signal (z-score) [9]: 0.252
- glycan array binding signal (z-score) [10]: 0.241
- glycan array binding signal (z-score) [11]: 0.95
- glycan array binding signal (z-score) [12]: -1
- glycan array binding signal (z-score) [13]: -1.26
- glycan array binding signal (z-score) [14]: -0.274
- glycan array binding signal (z-score) [15]: -0.419
- glycan array binding signal (z-score) [16]: 3.63
- glycan array binding signal (z-score) [17]: -0.591
- glycan array binding signal (z-score) [18]: -0.643
- glycan array binding signal (z-score) [19]: -0.386
- glycan array binding signal (z-score) [20]: -0.339
